High-throughput results: PubChem BioAssay, National Center for Advancing Translational Sciences (NCATS)
GoLoco inh red: blocks human Gai1 binding to RGS12 GoLoco peptide, red readout; P63096; Gai1:RGS12 GoLoco peptide FP, rhodamine, 10 min; actives 0.44% (n = 230,000); Potency, µM (titrated, usually from 61.6 µM), inactives show at the top dose activity, negative = inhibition, hits mostly inhibitors; active = well fitted inhibition curve with a large enough effect, not every such curve was filed as active; inactive = no such curve, though single readings can be large or run the other way; note: potency is the fitted concentration of half-maximal effect; % is set by controls: 0 for no effect and ±100 for the full control effect; nearly all actives have a fitted effect of over 30% in size
Target sequence (P63096 whole entry, looked up): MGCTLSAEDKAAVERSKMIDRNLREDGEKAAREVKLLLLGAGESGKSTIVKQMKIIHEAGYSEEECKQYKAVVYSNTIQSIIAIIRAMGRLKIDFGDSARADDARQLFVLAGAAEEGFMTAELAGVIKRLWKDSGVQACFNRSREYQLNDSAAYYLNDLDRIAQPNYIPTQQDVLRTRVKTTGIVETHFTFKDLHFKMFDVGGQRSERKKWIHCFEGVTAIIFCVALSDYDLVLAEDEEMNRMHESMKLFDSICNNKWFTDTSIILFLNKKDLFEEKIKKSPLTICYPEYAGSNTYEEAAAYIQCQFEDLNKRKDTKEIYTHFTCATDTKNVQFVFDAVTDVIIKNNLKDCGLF
TRb SRC2 PPI: inhibitors of human thyroid hormone receptor beta-SRC2 interaction; TRbeta-SRC2 peptide binding, fluorescence polarization; receptor liganded with 1 µM T3; Potency, µM (titrated, usually from 106 µM), without a hit: at the top dose activity change, negative = inhibition, most hits filed as inhibitors; actives 0.065% (n = 280,000); AID 1469;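 note: potency is the fitted concentration of half-maximal effect; plate controls were bound peptide for no effect and peptide without receptor for full effect; nearly all actives have a fitted effect of over 50% in size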
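Human TRb ligand-binding domain (0.6 uM) is mixed with 20 nM Texas Red SRC2 peptide and 1 uM T3; after compound addition and 5 hr at ambient temperature, polarization is measured and normalized to unbound and bound controls.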
ERG-DNA inh: blocks human ERG Ets domain binding to DNA; Potency, µM (titrated, usually from 76.9 µM), inactives show top-dose FP activity, negative = inhibition, actives largely listed as inhibitors; actives 0.028% (n = 370,000); P11308; fluorescence polarization, His-ERG Ets domain / labelled DNA; active = well fitted inhibition curve with a large enough effect in the polarisation, with a control signal flat; inconclusive = small, poorly fitted or top-dose-only effect, or effect the other way, or a change in a side signal; inactive = no such curve, though single readings can be large or run the other way; the % refers to the polarisation;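 note: polarization taken with two DNA probes labelled with fluorescein and Texas red; potency is the fitted concentration of half-maximal effect; % of control where 0% means no effect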
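His-tagged ERG Ets domain (1 uM in the protein solution; 300mM KCl, 50mM Tris-HCl, 1mM EDTA, 1mM DTT, pH 7.5) received compound, then a probe mix of 5 nM fluorescein-DNA and 100nM Texas-615-DNA. Fluorescence polarization was read for both dyes.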
CBFb RUNX1 block: inhibitors of human CBF-beta and RUNX1 interaction; Potency, µM (series often up to 59.8 µM), inactives show at the highest dose activity, negative = inhibition, hits mostly inhibitors; 230,000 tested, under 10 active; AlphaScreen CBFb-His/RUNX1-biotin binding, biochemical; AID 1477; note: % of control where 0% means no effect
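Inhibition was taken as any reduction in AlphaScreen signal from the CBF-beta–RUNX1 pair (His and biotin tags, 30 nM each), measured after compound (15 min) and bead (90 min) incubations at room temperature.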
TexasRed fluor: alters Texas Red total fluorescence, flagging assay interference; TRb/SRC2 Texas Red total fluorescence interference; Potency, µM (highest dose often 106 µM), for inactives: at the top dose fluorescence change, negative = quenching; actives 0.29% (n = 280,000); AID 1479; active = well fitted curve in either direction with a large enough effect; inconclusive = small, poorly fitted or top-dose-only effect; note: potency is the fitted concentration of half-maximal effect; % is set by controls: 0 for no effect and ±100 for the full control effect
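Human TRβ ligand-binding domain (0.6 uM) and Texas Red SRC2 peptide (20 nM) in Tris buffer with 1 uM T3 and 5% DMSO were incubated with pinned compound for 5 hr at ambient temperature. Total fluorescence was computed as S + 2P (555/632 nm).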
* hit, by the source's call; ? = inconclusive; . = not tested or not shown; [ ] = dose if it differs, or a comment. The full list was thinned out, with hits kept by preference. Unless noted, calls come from the whole dose curve; as a rule, active = well fitted curve in the direction sought with a large enough effect; inconclusive = small, poorly fitted or top-dose-only effect, or another doubt; inactive = no such curve, though single readings can be large; an effect the other way counts as inactive or inconclusive.

SMILES	GoLoco inh red	TRb SRC2 PPI	ERG-DNA inh	CBFb RUNX1 block	TexasRed fluor
NC(=O)c1cccc(CS(=O)(=O)c2ccc(Cl)cc2)c1	.	.	-7%	.	.
Cc1c(C(=O)Nc2nc3ccccc3[nH]2)oc2ccccc12	13µM*	-6%	-5%	7%	-52%
O=c1/c(=C/c2ccccn2)sc2nc3ccccc3n12	-29%	-17%	3%	3%	-1%
O=C(NC(=S)Nc1ccccc1Br)C1CCC1	.	.	-14%	.	.
CC1=CC(=O)c2c(O)ccc(O)c2C1=O	25µM*	-23%	.	.	22µM*[quencher]
OCCOCCOCCOCCO	.	2%[201 µM]	.	.	-2%[201 µM]
CC(C)N=c1cc2n(-c3ccc(Cl)cc3)c3ccccc3nc-2cc1Nc1ccc(Cl)cc1	10µM*	-6%[53 µM]	?	-24%[21.7 µM]	3%[53 µM]
CC1=C(C(=O)N2CCOCC2)C(c2cc(C)cs2)NC(=O)N1 (centres undefined)	5%	20µM*	-17%	5%	28µM*[fluorescent]
CCc1ccc(NC(=O)c2sc3nc(C)c(Cl)c(C)c3c2NC(=O)c2ccccc2OC)cc1	.	-9%	-5%	.	10µM*[quencher]
COc1ccc(NC(=O)CCS(=O)(=O)c2ccc(Br)s2)cc1	.	.	-15%	.	.
Cc1cccc(N2C(=O)c3cccc4c(N(C)CCO)ccc(c34)C2=O)c1	25µM*	-1%	-4%	26%	-6%
Cc1ccc(C2CC(=O)Nc3cc4c(cc32)OCCO4)cc1 (centres undefined)	.	-17%[53 µM]	2%	.	0.05µM*[quencher]
CCOc1cccc(CNc2ccc(O)cc2)c1OCc1ccc(Cl)cc1	-22%	35µM*	?	0%	?
CC1N(C)c2cc(NC(=O)c3ccco3)ccc2C1(C)C (centres undefined)	164%	?	?	-11%	45µM*[fluorescent]
Cc1ccn2c(=O)c(C(=O)NC(C)c3ccccc3)c(O)nc2c1 (centres undefined)	.	-5%	-6%	.	3%
CCn1c(C)[n+](CCCS(=O)(=O)[O-])c2cc(Cl)c(Cl)cc21	4µM*	-5%	-1%	3%	-1%
Cc1cc(C)c2c(=O)n(CC(=O)N3CCC(N4CCCCC4)CC3)sc2n1	-50%	0%	8%	-2%	0%
COC(=O)c1ccc(C23CC2(C(NP(=O)(c2ccccc2)c2ccccc2)c2ccccc2)C3)cc1 (centres undefined)	1.4µM*	3%	.	-17%	-9%
COc1ccc(OC)c(OC)c1	.	6%[201 µM]	.	.	-2%[201 µM]
Cc1ccc(-c2cc3ncc4c(n3n2)-c2cc(C)ccc2OC4)cc1	.	0%	-1%	.	2%
CCOC(=O)Cn1c(=O)n(-c2cccc(Cl)c2)c2nc(-c3ccccc3Cl)nc(C(N)=O)c21	.	4%	0%	.	-9%
Cn1c(=O)[nH]c(=O)n(C2CCCCC2)c1=O	.	-3%[201 µM]	.	.	0%[201 µM]
O=C1CCCC(O)=C1N=Nc1c(Cl)cc(Cl)cc1Cl	-14%	28µM*	?	-13%	45µM*[fluorescent]
CN(c1ccc(OCC(=O)OCC(=O)Nc2ccccc2)cc1)S(=O)(=O)c1cccs1	-44%	-27%[53 µM]	6%	-7%	5µM*[quencher]
CC(=O)/C(=N/Nc1ccccc1)Sc1nnc(CCc2ccccc2)n1-c1ccccc1	4%	?	-1%	2%	0.35µM*[quencher]
SMILES	GoLoco inh red	TRb SRC2 PPI	ERG-DNA inh	CBFb RUNX1 block	TexasRed fluor
CC(C)=CCC/C(C)=C\CO	.	6%[201 µM]	.	.	1%[201 µM]
Cn1c(C(O)C(O)c2ccccc2)nc2ccccc21 (centres undefined)	0%	-1%	0%	-4%	-1%
COc1cccc(CNC(=O)CN2C(=O)CCCc3ccccc32)c1OC	.	-9%	-7%	.	20µM*[quencher]
CCOc1ccc(NC(=O)CC2C(=O)N(CC)C(=S)N2NC(=O)c2ccncc2)cc1 (centres undefined)	4%	4%	-11%	3%	-2%
Cc1cc(C)nc(SCC(=O)N/N=C/c2cccn2-c2ccc(O)cc2)n1	3.2µM*	-2%	3%	-10%	-6%
CCS(=O)(=O)NCc1ccc2c(c1)cc(C)n2C	5%	-7%	1%	-13%	-2%
FC(F)(F)c1ccc2c(c1)n(Cc1ccccc1)c1[n+]2CCCCC1	-36%	-1%	2%	6%	-2%
